Source: PubChem BioAssay (NCI)
This is part of a sample that, as a whole, favours compounds with a hit. Of some 83,000 tested, about 20% had one in any assay.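 Values shown are percent growth following 48 h exposure of cells in 96-well plates to a single concentration of compound; below 10 was considered active.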 Calls of active or inactive are those of the source.

Assays:
Experiment in all cases: NCI-60 one-dose screen, 48 h (100 = growth as untreated, 0 = no growth, -100 = all killed)
Settings in all cases: 10 µM unless noted
[1] = tested on: NCI-H23 lung
[2] = tested on: NCI-H226 lung
[3] = tested on: NCI-H322M lung
[4] = tested on: HOP-62 NSCLC
[5] = tested on: NCI-H460 lung
[6] = tested on: HOP-92 NSCLC
[7] = tested on: NCI-H522 lung
[8] = tested on: A549/ATCC NSCLC
[9] = tested on: 786-0 renal
[10] = tested on: COLO 205 colon
[11] = tested on: DU-145 prostate
[12] = tested on: MALME-3M melanoma
[13] = tested on: MDA-MB-231 breast
[14] = tested on: RXF 393 renal
[15] = tested on: SF-268 CNS
[16] = tested on: SF-295 CNS
[17] = tested on: SF-539 CNS
[18] = tested on: UACC-257 melanoma
[19] = tested on: M14 melanoma

Measured: growth

Cc1c2cc[nH]c(=O)c2c(C)c2c1[nH]c1cc(OCCN3CCN(C)CC3)ccc12
inactive: [6] 18.8% | [9] 20.9% | [15] 11.8%
active: [1] -18.1% | [2] 2.73% | [3] 7.9% | [4] -16.9% | [5] -20.5% | [7] -23.9% | [8] -21.4% | [10] -10.1% | [11] 2.69% | [12] -58.8% | [13] 4% | [14] -25% | [16] 3.16% | [17] -0.233% | [18] -1.41% | [19] -37.1%

COc1cc(CC(=O)n2ncc3ccc(N)cc32)cc(OC)c1OC
inactive: [1] 91.4% | [2] 94.9% | [3] 88.5% | [4] 94.8% | [5] 102% | [6] 99% | [7] 85.6% | [8] 98.9% | [9] 97.5% | [10] 109% | [11] 105% | [12] 85.7% | [13] 79.2% | [14] 108% | [15] 93.5% | [16] 91.3% | [17] 88.4% | [18] 105% | [19] 102%

Cc1nc2ccc(Cl)cn2c1-c1nnc(SCc2ccc([N+](=O)[O-])cc2)o1
inactive: [1] 55.9% | [2] 56.4% | [3] 63.6% | [4] 49.6% | [5] 49.5% | [6] 48.3% | [7] 45.8% | [8] 66.8% | [9] 62.5% | [10] 105% | [11] 67.9% | [12] 31.6% | [13] 41.4% | [15] 46.1% | [16] 74.6% | [17] 20.8% | [18] 61.3% | [19] 70.3%
active: [14] -5.38%

COc1cc(/C=C/C(=O)c2nc3cc(F)ccc3nc2C)cc(OC)c1OC
inactive: [1] 64.6% | [2] 103% | [3] 102% | [4] 106% | [5] 53.5% | [6] 48.9% | [7] 70.3% | [8] 65% | [9] 75.7% | [10] 82% | [11] 22.9% | [12] 65.3% | [13] 85% | [14] 54.5% | [15] 89.2% | [16] 347% | [17] 97.5% | [18] 74.1% | [19] 73.1%

COc1cc(NC(=O)CSc2nc3ccc(C)cc3c(=O)n2Cc2ccccc2)cc(OC)c1OC
inactive: [1] 74.2% | [2] 24.7% | [3] 63.4% | [4] 45.5% | [5] 57.3% | [7] 31.9% | [8] 66.6% | [9] 43.3% | [10] 88.6% | [11] 80.7% | [12] 49.8% | [13] 35.5% | [14] 24.3% | [15] 69.1% | [16] 79.9% | [17] 11.8% | [18] 61.3% | [19] 65.6%
active: [6] 0.585%

OC(c1cccc(C(F)(F)F)c1)c1cnccc1NC1CCCCC1 (configuration not stated)
active: [10] -39.9%
inactive: [1] 60.9% | [2] 82.9% | [3] 90.2% | [4] 87.4% | [5] 82.8% | [6] 45.4% | [7] 82.4% | [8] 75.8% | [9] 73.7% | [11] 85% | [12] 83.2% | [13] 66.1% | [14] 78.8% | [15] 89.6% | [16] 81% | [17] 91.7% | [18] 87% | [19] 87.9%

N=C1C(c2nc3ccccc3s2)=C(O)CN1c1cc(Cl)cc(Cl)c1
active: [6] -15.8%
inactive: [1] 88.6% | [2] 102% | [3] 89.1% | [4] 62.2% | [5] 67.5% | [7] 86.5% | [8] 71.4% | [9] 71.1% | [10] 90.6% | [11] 86.6% | [12] 63.8% | [13] 66.4% | [14] 63.9% | [15] 173% | [16] 88.2% | [17] 46.9% | [18] 74.4% | [19] 69%

NC(=O)CSSCC(N)=O
inactive: [1] 99.2% | [2] 108% | [3] 96.9% | [4] 103% | [5] 111% | [6] 83.8% | [7] 92.1% | [8] 93.1% | [9] 95.3% | [10] 108% | [11] 104% | [12] 93.3% | [13] 109% | [14] 117% | [15] 97.9% | [16] 97.1% | [17] 102% | [18] 95.8% | [19] 93.2%
